The text below walks through data of PubChem BioAssay AID1839 (Johns Hopkins Ion Channel Center, 2009).

The campaign covered roughly 2,400 compounds. About 220 (9.2%) were called active. Many of the other results were omitted from the sample, so actives are more common in it than they were. Unmarked numbers belong to inactive results.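 The calls were made as follows: active = signal change above the mean of dofetilide-free buffer controls plus 3 SD, so a positive margin; inactive = the rest.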

This experiment is described as follows: thallium signal changes without hERG – cell-based, CHO-K1 parental line, FluxOR thallium flux, counter-screen for hERG block protection project, confirmation (AID 1839).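 Also: compounds applied alone with no dofetilide to cells lacking hERG.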 The following applies: CHO-K1 parental cells, FluxOR thallium flux fluorescence; at 10 µM.
As for `O=C(NC(=S)Nc1cccc([N+](=O)[O-])c1)c1ccco1`, the signal change vs control minus 3*SD hit threshold (margin above threshold, higher = more increase) is -40.6%. Turning to `COc1ccc(C(=O)CC(=O)C(=O)Nc2ccc(C)c(Cl)c2)cc1`, the signal change vs control minus 3*SD hit threshold (margin above threshold, higher = more increase) is -23%.

On to `CCC1(c2ccccc2)NC(=S)N(c2ccc(C)c(C)c2)N1` (centres undefined), for which the signal change vs control minus 3*SD hit threshold (margin above threshold, higher = more increase) was 48.1% (active). In the case of `C=CCc1cccc(C2Nc3ccccc3C(=O)N2O)c1O` (centres undefined) it was -26.4%; in that of `Cc1ccccc1NC(=S)NC(=O)c1cc(-c2ccccc2)nc2ccccc12`, -15.1%; in that of `COc1ccc2nc(N3CCCCC3)c(/C=C3\SC(=S)NC3=O)cc2c1`, -33%. For the molecule `S=c1[nH]c(-c2ccccc2)cs1`, the signal change vs control minus 3*SD hit threshold (margin above threshold, higher = more increase) is 16.2% (active). For the molecule `CNC(=S)Nc1sc2c(c1C(=O)OC)CCC2`, the signal change vs control minus 3*SD hit threshold (margin above threshold, higher = more increase) was -15.1%.

With `O=C(NC(=S)Nc1ccccc1Cl)c1ccco1`, the signal change vs control minus 3*SD hit threshold (margin above threshold, higher = more increase) is -7.5%. For the molecule `CCc1nccn1S(=O)(=O)c1ccc2ccc(C)cc2c1`, the signal change vs control minus 3*SD hit threshold (margin above threshold, higher = more increase) was -33.5%. Consider `CCOc1ccc2[nH]c(=O)c(CN(Cc3ccc(C)cc3)C(=O)N3CCCC3)cc2c1`, for which the signal change vs control minus 3*SD hit threshold (margin above threshold, higher = more increase) was -28%. Turning to `O=C(NC(=S)NCCC1=CCCCC1)c1ccc(Br)o1`, the signal change vs control minus 3*SD hit threshold (margin above threshold, higher = more increase) was -1.2%. In the case of `CN(CCc1ccccn1)C(=O)CCC1CCCN(C(=O)c2ccsc2)C1` (centres undefined) it was -22.3%.

Consider `Cc1cc(Cl)ccc1OC(C)C(=O)NCCc1ccc2c(c1)OCCO2` (centres undefined), for which the signal change vs control minus 3*SD hit threshold (margin above threshold, higher = more increase) was -37.2%.

Turning to `CC(C)c1nc2sc3c(=S)nc[nH]c3c2c2c1CCC2`, the signal change vs control minus 3*SD hit threshold (margin above threshold, higher = more increase) is -10.6%. On to `N#CCCN(Cc1ccccc1)C(=S)NC(=O)c1ccccc1`, for which the signal change vs control minus 3*SD hit threshold (margin above threshold, higher = more increase) is -30.7%. Turning to `C=CCNc1sc(C(=O)C(C)(C)C)c(N)c1C#N`, the signal change vs control minus 3*SD hit threshold (margin above threshold, higher = more increase) is -32.1%. Turning to `Cc1nonc1CN(C)C(=O)c1ccc(OC2CCN(Cc3ccccn3)CC2)cc1`, the signal change vs control minus 3*SD hit threshold (margin above threshold, higher = more increase) was -22.2%. As for `Cc1csc2ncc(C(=O)N3c4ccccc4CC3C)c(=O)n12` (centres undefined), the signal change vs control minus 3*SD hit threshold (margin above threshold, higher = more increase) is -16.4%. As for `CC(C)c1ccc(OCC(=O)NN2C(=O)c3ccccc3C2=O)c(Br)c1`, the signal change vs control minus 3*SD hit threshold (margin above threshold, higher = more increase) was -24%.

On to `CCCOC(=S)NC(=O)c1sc2ccccc2c1Cl`, for which the signal change vs control minus 3*SD hit threshold (margin above threshold, higher = more increase) is -4%. For `O=C1CC(N2CCN(c3ccccc3Cl)CC2)C(=O)N1c1ccc(F)cc1` (centres undefined), the signal change vs control minus 3*SD hit threshold (margin above threshold, higher = more increase) was -20.8%. For `CN(NC1OC(=O)c2ccccc21)c1ccccc1[N+](=O)[O-]` (centres undefined) the value was -30.9%; for `COc1ccc2nc(-n3c(O)c(C4=c5ccccc5=NC4=O)[nH]c3=S)sc2c1`, -25.1%. Take `CC(C)(C)Cc1nnc(NC(=O)c2ccco2)s1`: the signal change vs control minus 3*SD hit threshold (margin above threshold, higher = more increase) is -32.3%.

`CCN(CC)c1ccc(NC(=S)NC(=O)c2ccco2)cc1`: the signal change vs control minus 3*SD hit threshold (margin above threshold, higher = more increase) is -1.8%. For `COC(=O)c1c(NC(=O)CN2CCOCC2)sc2c1CCC(C)C2` (centres undefined) the value was -31.2%; for `CCOC(=O)CC(=O)CSc1nc2c(C)c(C)ccc2cc1C`, -25%.

Regarding `CCc1ccc(S(=O)(=O)NC(=S)NC2CCCCC2)cc1`, the signal change vs control minus 3*SD hit threshold (margin above threshold, higher = more increase) is 1.9% (active).

On to `O=c1cc(-c2ccccc2)nc2c(-c3ccccc3)c(C(F)(F)F)[nH]n12`, for which the signal change vs control minus 3*SD hit threshold (margin above threshold, higher = more increase) was 8.1% (active).

`CCCCCCC12CCC(C(=O)O)(CC1)CC2`: the signal change vs control minus 3*SD hit threshold (margin above threshold, higher = more increase) is -8.9%. As to `O=C(CCc1ccccc1)Nc1nccs1`, the signal change vs control minus 3*SD hit threshold (margin above threshold, higher = more increase) is -33.8%. In the case of `Cc1cc(S(=O)(=O)N2CCOCC2)ccc1OCC(=O)NCc1ccco1` it was -27.2%. `Cc1cccc(N2CCN(C(=O)Cc3c(C(=O)O)[nH]c4ccc(Cl)cc34)CC2)c1C`: the signal change vs control minus 3*SD hit threshold (margin above threshold, higher = more increase) is -33.6%. For `CCOC(=O)C1=NN(C(=O)c2cccc(Br)c2)C(O)(C(C)(C)C)C1` (centres undefined), the signal change vs control minus 3*SD hit threshold (margin above threshold, higher = more increase) was 49.8% (active). For `Cc1ccc(C(=O)N/N=C(/CC(=O)c2cccs2)C(F)(F)F)cc1` the value was -22.1%; for `Nc1nc(O)c(N=Nc2ccc(S(N)(=O)=O)cc2)c(=O)[nH]1`, -32%. Turning to `O=c1c(-c2ccc(Cl)cc2)[n+]([O-])c2ccccc2n1O`, the signal change vs control minus 3*SD hit threshold (margin above threshold, higher = more increase) is 29.3% (active). On to `Cc1cc(C)cc(-n2ncc3c2CCCC3NC(=O)c2csnn2)c1` (centres undefined), for which the signal change vs control minus 3*SD hit threshold (margin above threshold, higher = more increase) is -40.3%. Turning to `CCCCCOc1ccc(C2C(C(C)=O)=C(C)Nc3ncnn32)cc1OC` (centres undefined), the signal change vs control minus 3*SD hit threshold (margin above threshold, higher = more increase) is -35.5%. In the case of `COc1ccc(C(=O)CC(=O)C(=O)Nc2ccccc2)cc1` it was -20.3%. For the molecule `Cc1ccc(C(=O)NNC(=S)NC(=O)c2ccc(Cl)cc2)cc1`, the signal change vs control minus 3*SD hit threshold (margin above threshold, higher = more increase) is -46.2%.

For the molecule `COc1ccc(-c2csc(NC(=S)NC(=O)c3ccco3)n2)cc1`, the signal change vs control minus 3*SD hit threshold (margin above threshold, higher = more increase) is -14%.

`O=S(=O)(Nc1nc(-c2sccc2Cl)cs1)c1cc(Cl)ccc1Cl`: the signal change vs control minus 3*SD hit threshold (margin above threshold, higher = more increase) is 15.7% (active). Regarding `CCOC(=O)c1ccc(Oc2cc(C)nc(SC)n2)cc1`, the signal change vs control minus 3*SD hit threshold (margin above threshold, higher = more increase) is -8.1%. Regarding `COc1ccc(NC(=S)NC(=O)c2csnn2)cc1`, the signal change vs control minus 3*SD hit threshold (margin above threshold, higher = more increase) was 9.6% (active). For `NC(=O)Cn1c2[n+](c3ccccc31)CC(O)CS2` (centres undefined) the value was -25.7%; for `O=c1c(Cc2ccccc2)c(O)nc2n1CCCS2`, -25.5%.

For `CCOC(=O)c1sc2nc(C)nc(SCC(=O)N(C)C3CCS(=O)(=O)C3)c2c1C` (centres undefined), the signal change vs control minus 3*SD hit threshold (margin above threshold, higher = more increase) was -20.4%. Regarding `O=C(NC(=S)Nc1ccccc1N1CCCC1)c1ccco1`, the signal change vs control minus 3*SD hit threshold (margin above threshold, higher = more increase) is -20.8%.

In the case of `O=C(COc1coc(CN2CCc3ccccc3C2)cc1=O)Nc1cccc(Cl)c1`, the signal change vs control minus 3*SD hit threshold (margin above threshold, higher = more increase) is -31.3%. `COc1cc(S(=O)(=O)NCC2COCCO2)ccc1-n1cnnn1` (centres undefined): the signal change vs control minus 3*SD hit threshold (margin above threshold, higher = more increase) was -28.3%.

Consider `COc1ccc(S(=O)(=O)Nc2ccc(O)c3ccccc23)cc1`, for which the signal change vs control minus 3*SD hit threshold (margin above threshold, higher = more increase) is -41.6%. For `ON/C=N/C(=S)Nc1ncc(C(F)(F)F)cc1Cl`, the signal change vs control minus 3*SD hit threshold (margin above threshold, higher = more increase) is 6.1% (active). On to `CC(NC(=O)NC1CCCCC1)c1ccc2c(c1)OCO2` (centres undefined), for which the signal change vs control minus 3*SD hit threshold (margin above threshold, higher = more increase) is -5.4%. As for `Cc1ccc(-c2cc(-c3n[nH]c(=S)o3)c3ccccc3n2)cc1`, the signal change vs control minus 3*SD hit threshold (margin above threshold, higher = more increase) is -2.6%.

`S=c1nc(-c2ccccc2)[nH]c2ccc(Br)cc12`: the signal change vs control minus 3*SD hit threshold (margin above threshold, higher = more increase) is 52.8% (active).

`CCn1c(O)c(N=NC2=NC(=O)CS2)c2cc(C)ccc21`: the signal change vs control minus 3*SD hit threshold (margin above threshold, higher = more increase) is -27.3%. `CC(=O)c1c(N2CCN(Cc3ccccc3)CC2)[nH]c(-c2ccccc2)nc1=S`: the signal change vs control minus 3*SD hit threshold (margin above threshold, higher = more increase) was -16.4%. In the case of `O=C(COc1ccc2c3c(c(=O)oc2c1)CCC3)N[C@@H](Cc1ccccc1)C(=O)O` it was -5.5%; in that of `CCSc1nc2c(sc3ccccc32)c(=O)n1C(C)C`, -0.8%. `COc1ccc(NC(=O)CCN2C(=O)C3C4C=CC(C4)C3C2=O)cc1` (centres undefined): the signal change vs control minus 3*SD hit threshold (margin above threshold, higher = more increase) was -35%. In the case of `CC1=NN(C(=O)c2ccccc2Br)C(O)(c2ccc(Cl)cc2)C1` (centres undefined) it was -36.1%; in that of `O=C(NC(=S)N1CCc2ccccc21)c1ccccc1Br`, 48.4% (active).
